Data published in PubChem BioAssay (NCATS).
Inconclusive results are not listed. More than one record can exist for a structure, and the calls need not agree. Activity calls are given as the source filed them. Calls follow the shape of the dose curve; as a rule, active = well fitted curve in the direction sought with a large enough effect; inconclusive = small, poorly fitted or top-dose-only effect, or another doubt; inactive = no such curve, though single readings can be large; an effect the other way counts as inactive or inconclusive.

Legend:
MCC-26 = assay: qHTS assay to identify novel small-molecules to repurpose for Merkel cell carcinoma treatment (AID 1296009); conditions: MCC and control cell lines, CellTiter-Glo viability, 72 h; series mostly up to 46 µM; also: nearly all actives have a fitted effect of over 60% in size
Summary of the method: (§1)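 Cell viability, measured as CellTiter-Glo luminescence, was normalized between DMSO and no-cell wells. The cells had been exposed to 8- or 11-point compound dilutions for 72 hr at 37 degree celsius.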

MKL-1 = assay: as above; conditions: MCC and control cell lines, CellTiter-Glo viability, 72 h; series mostly up to 46 µM
Summary of the method: as §1

MKL-2 = assay: as above; conditions: MCC and control cell lines, CellTiter-Glo viability, 72 h; series mostly up to 46 µM
Summary of the method: as §1

NIH3T3 = assay: as above; conditions: MCC and control cell lines, CellTiter-Glo viability, 72 h; at 44.8 µM (top of the series) unless noted
Summary of the method: as §1

UISO = assay: as above; conditions: MCC and control cell lines, CellTiter-Glo viability, 72 h; series mostly up to 46 µM
Summary of the method: as §1

WaGa = assay: as above; conditions: MCC and control cell lines, CellTiter-Glo viability, 72 h; series mostly up to 46 µM
Summary of the method: as §1

C33A = assay: Primary qHTS to identify gynecologic anti-cancer compounds using libraries of approved drugs and bioactive compounds (AID 1345084); conditions: Gynecologic cancer cell panel viability, ATPlite luminescence, 48 h; series mostly up to 57.5 µM; also: nearly all actives have a fitted effect of over 55% in size; also: potency is read from the fitted curve at half-maximal effect
Summary of the method: (§2)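 48 h compound exposure at 37 C, 5% CO2; five-point qHTS. ATPlite luminescence readout of cell ATP.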

CAOV3 = assay: as above; conditions: Gynecologic cancer cell panel viability, ATPlite luminescence, 48 h; series mostly up to 57.5 µM
Summary of the method: as §2

CASKI = assay: as above; conditions: Gynecologic cancer cell panel viability, ATPlite luminescence, 48 h; series mostly up to 57.5 µM
Summary of the method: as §2

Es-2 = assay: as above; conditions: Gynecologic cancer cell panel viability, ATPlite luminescence, 48 h; series mostly up to 57.5 µM
Summary of the method: as §2

Hek293T = assay: as above; conditions: Gynecologic cancer cell panel viability, ATPlite luminescence, 48 h, control line for the selectivity index; series mostly up to 57.5 µM
Summary of the method: as §2

JEG-3 = assay: as above; conditions: Gynecologic cancer cell panel viability, ATPlite luminescence, 48 h; series mostly up to 57.5 µM
Summary of the method: as §2

OV90 = assay: as above; conditions: Gynecologic cancer cell panel viability, ATPlite luminescence, 48 h; series mostly up to 57.5 µM
Summary of the method: as §2

PA-1 = assay: as above; conditions: Gynecologic cancer cell panel viability, ATPlite luminescence, 48 h; series mostly up to 57.5 µM
Summary of the method: as §2

SKOV3 = assay: as above; conditions: Gynecologic cancer cell panel viability, ATPlite luminescence, 48 h; series mostly up to 57.5 µM
Summary of the method: as §2

Tov-21-G = assay: as above; conditions: Gynecologic cancer cell panel viability, ATPlite luminescence, 48 h; series mostly up to 57.5 µM
Summary of the method: as §2

Tov112D = assay: as above; conditions: Gynecologic cancer cell panel viability, ATPlite luminescence, 48 h; series mostly up to 57.5 µM
Summary of the method: as §2

[1] = Drug repurposing screens with cells derived from glioblastoma tumor samples (AID 1345199); conditions: GBM patient neurospheres viability, ATP luminescence, 48 h; also: nearly all actives have a fitted effect of over 40% in size; also: potency is read from the fitted curve at half-maximal effect
Summary of the method: (§3)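 Primary testing used CD133+ neurospheres from four GBM patients, seven concentrations, 48 h exposure and ATP-based viability; confirmation added three slower-growing patient lines.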

astro = assay: as above; conditions: viability, ATP luminescence, 48 h; series mostly up to 45.9 µM
Summary of the method: as §3

HeLa = assay: Primary qHTS to identify gynecologic anti-cancer compounds using libraries of approved drugs and bioactive compounds (AID 1345084); conditions: Gynecologic cancer cell panel viability, ATPlite luminescence, 48 h; series mostly up to 57.5 µM; also: nearly all actives have a fitted effect of over 55% in size; also: potency is read from the fitted curve at half-maximal effect
Summary of the method: as §2

[2] = at 45.9 µM (top of the series), tumour line B
[3] = at 45.9 µM (top of the series), tumour line D
[4] = at 46.1 µM (top of the series), tumour line C
[5] = at 46 µM (top of the series), tumour line A
% is scaled to controls: 0 for no effect and ±100 for the full control effect.

NC(=Nc1ccccc1)Nc1ccccc1
inactive: Potency (MCC-26) | Potency (MKL-1) | Potency (MKL-2) | outcome (NIH3T3) inactive [at 92 µM] | Potency (UISO) | Potency (WaGa) | Potency (C33A) | Potency (CAOV3) | Potency (CASKI) | Potency (Es-2) | Potency (Hek293T) | Potency (JEG-3) | Potency (PA-1) | Potency (SKOV3) | Potency (Tov-21-G) | Potency (Tov112D) | activity, negative = cell killing [1, 2] -2.03% | activity, negative = cell killing [1, 3] -11.9% | activity, negative = cell killing [1, 4] 5.57% | activity, negative = cell killing ([1]; at 91.6 µM (top of the series), tumour line B) -24.2% | activity, negative = cell killing ([1]; at 91.6 µM (top of the series), tumour line D) -23% | activity, negative = cell killing ([1]; at 99.2 µM (top of the series), tumour line C) 19% | Potency (astro)
14.1 µM (active) and inactive: Potency (OV90)
active: Potency ([1]; tumour line A) 25.1 µM

c1cnc(N2CCN(Cc3ccc4c(c3)OCO4)CC2)nc1
inactive: Potency (MCC-26) | Potency (MKL-1) | Potency (MKL-2) | Potency (UISO) | Potency (WaGa) | Potency (C33A) | Potency (CAOV3) | Potency (CASKI) | Potency (Es-2) | Potency (HeLa) | Potency (Hek293T) | Potency (JEG-3) | Potency (OV90) | Potency (PA-1) | Potency (SKOV3) | Potency (Tov-21-G) | Potency (Tov112D) | activity, negative = cell killing [1, 2] -3.93% | activity, negative = cell killing [1, 3] -6.17% | activity, negative = cell killing [1, 4] -21.6% | Potency (astro)

Cc1cccc(C)c1NC(=O)C(C)N (stereo unspecified)
inactive: Potency (MCC-26) | Potency (MKL-1) | Potency (MKL-2) | Potency (UISO) | Potency (WaGa) | Potency (C33A) | Potency (CAOV3) | Potency (CASKI) | Potency (Es-2) | Potency (Hek293T) | Potency (JEG-3) | Potency (OV90) | Potency (PA-1) | Potency (SKOV3) | Potency (Tov-21-G) | Potency (Tov112D) | activity, negative = cell killing ([1]; at 20 µM (top of the series), tumour line C) 6.4% | activity, negative = cell killing ([1]; at 21.2 µM (top of the series), tumour line B) -16.9% | activity, negative = cell killing ([1]; at 21.2 µM (top of the series), tumour line D) 1.82%

NC(N)=NC(=O)Cc1c(Cl)cccc1Cl
active: Potency ([1]; tumour line A) 5.62 µM
inactive: Potency (MCC-26) | Potency (MKL-1) | Potency (MKL-2) | Potency (UISO) | Potency (WaGa) | Potency (C33A) | Potency (CAOV3) | Potency (CASKI) | Potency (Es-2) | Potency (HeLa) | Potency (Hek293T) | Potency (JEG-3) | Potency (PA-1) | Potency (SKOV3) | Potency (Tov-21-G) | Potency (Tov112D) | activity, negative = cell killing [1, 4] -19.8% | Potency (astro)

CN=C(NC#N)NCCSCc1nc[nH]c1C
inactive: Potency (MCC-26) | Potency (MKL-1) | Potency (MKL-2) | Potency (UISO) | Potency (WaGa) | Potency (C33A) | Potency (CAOV3) | Potency (CASKI) | Potency (Es-2) | Potency (Hek293T) | Potency (JEG-3) | Potency (OV90) | Potency (PA-1) | Potency (SKOV3) | Potency (Tov-21-G) | Potency (Tov112D) | activity, negative = cell killing [1, 2] -8.34% | activity, negative = cell killing [1, 3] -15.2% | activity, negative = cell killing [1, 5] -11.7% | activity, negative = cell killing [1, 4] -4.17%

C[N+](C)(C)CCOC(N)=O
inactive: Potency (MCC-26) | Potency (MKL-1) | Potency (MKL-2) | Potency (UISO) | Potency (WaGa) | Potency (C33A) | Potency (CASKI) | Potency (Es-2) | Potency (Hek293T) | Potency (JEG-3) | Potency (OV90) | Potency (PA-1) | Potency (SKOV3) | Potency (Tov-21-G) | Potency (Tov112D) | activity, negative = cell killing [1, 2] -5.35% | activity, negative = cell killing [1, 3] -11.4% | activity, negative = cell killing [1, 4] -0.881% | Potency (astro)

O=c1[nH]c(=O)n([C@H]2C[C@H](O)[C@@H](CO)O2)cc1Br
inactive: Potency (MCC-26) | Potency (MKL-1) | Potency (MKL-2) | Potency (C33A) | Potency (CASKI) | Potency (Es-2) | Potency (Hek293T) | Potency (JEG-3) | Potency (OV90) | Potency (PA-1) | Potency (SKOV3) | Potency (Tov-21-G) | Potency (Tov112D) | activity, negative = cell killing [1, 2] -18.1% | activity, negative = cell killing [1, 3] 7.04% | activity, negative = cell killing [1, 4] -12.6%

CCCCNc1c(C(=O)OCC)c(C)nc2c1cnn2CC
inactive: Potency (MCC-26) | Potency (MKL-1) | Potency (MKL-2) | Potency (WaGa) | Potency (C33A) | Potency (CAOV3) | Potency (CASKI) | Potency (Es-2) | Potency (HeLa) | Potency (Hek293T) | Potency (JEG-3) | Potency (OV90) | Potency (PA-1) | Potency (Tov-21-G) | Potency (Tov112D) | activity, negative = cell killing [1, 2] -23.3%
active: Potency ([1]; tumour line A) 12.6 µM

COc1ccc2c(c1OC)C(=O)O[C@@H]2[C@H]1c2c(cc3c(c2OC)OCO3)CCN1C
inactive: Potency (MCC-26) | Potency (MKL-1) | Potency (MKL-2) | Potency (C33A) | Potency (Es-2) | Potency (HeLa) | Potency (Hek293T) | Potency (JEG-3) | Potency (OV90) | Potency (PA-1) | Potency (Tov-21-G) | Potency (Tov112D) | activity, negative = cell killing [1, 2] -11.4% | activity, negative = cell killing [1, 3] -14.1% | activity, negative = cell killing [1, 4] 1.26% | Potency (astro)

CN(C)CC/C=C1\c2ccccc2COc2ccccc21
inactive: Potency (MCC-26) | Potency (MKL-1) | Potency (UISO) | Potency (WaGa) | Potency (C33A) | Potency (CAOV3) | Potency (Es-2) | Potency (Hek293T) | Potency (JEG-3) | Potency (PA-1) | Potency (SKOV3) | Potency (Tov-21-G) | Potency (Tov112D) | activity, negative = cell killing [1, 2] -27.9% | activity, negative = cell killing [1, 4] -1.82% | Potency (astro)
active: Potency ([1]; tumour line A) 14.1 µM

CCOC(=O)c1cnc2c(cnn2CC)c1NN=C(C)C
active: Potency ([1]; tumour line A) 11.2 µM
inactive: Potency (MCC-26) | Potency (MKL-1) | Potency (UISO) | Potency (WaGa) | Potency (C33A) | Potency (CAOV3) | Potency (CASKI) | Potency (Es-2) | Potency (HeLa) | Potency (Hek293T) | Potency (JEG-3) | Potency (OV90) | Potency (PA-1) | Potency (SKOV3) | Potency (Tov-21-G) | Potency (Tov112D) | activity, negative = cell killing [1, 2] -11.6% | activity, negative = cell killing [1, 3] -28.3% | activity, negative = cell killing [1, 4] -18.1% | Potency (astro)

O=C(CCNNC(=O)c1ccncc1)NCc1ccccc1
inactive: Potency (MCC-26) | Potency (MKL-1) | Potency (MKL-2) | Potency (UISO) | Potency (C33A) | Potency (CAOV3) | Potency (CASKI) | Potency (Es-2) | Potency (HeLa) | Potency (Hek293T) | Potency (JEG-3) | Potency (OV90) | Potency (PA-1) | Potency (SKOV3) | Potency (Tov-21-G) | Potency (Tov112D) | activity, negative = cell killing [1, 2] -4.66% | activity, negative = cell killing [1, 3] -5.12% | activity, negative = cell killing [1, 5] -24.8% | activity, negative = cell killing [1, 4] 1.75% | Potency (astro)
